Experimental data as given in PubChem BioAssay (NCI).
Compounds without any hit were thinned out: in the full panel of roughly 83,000, 20% have a hit.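 The test compound was applied at a single concentration to cells in 96-well plates for 48 hours, and percent growth was recorded.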 Unmarked numbers belong to inactive results. Activity calls are given as the source filed them.

tested on: MCF7 breast; assay: NCI-60 one-dose screen, 48 h (100 = growth as untreated, 0 = no growth, -100 = all killed); conditions: 10 µM unless noted
Procedure: Growth inhibition of the MCF7 human tumor cell line is measured as a screen for anti-cancer activity. Cells are grown in 96 well plates and exposed to the test compound for 48 hours. Compounds are tested at a single concentration, which is 10^-5 M for most compounds. The reported endpoint is percent growth (GI% or GIPRCNT), where numbers from 0 - 100% represent growth inhibition, and numbers from -100% - 0 represent cell death. For example, a value of 40 represents 60% growth inhibition. A value of 0 means no net growth occurred over the course of the experiment. A value of -40 indicates 40% of cells at the beginning of the experiment died by the end of the experiment. A value of -100 means all cells are dead at the end of the experiment.
NCI-60 Human Tumor Cell Lines Screen was performed using the standard one-dose NCI protocol, which is described in more detail at https://dtp.cancer.gov/discovery_development/nci-60/default.htm.
Compounds with GIPRCNT values below 10 were considered active. Activity score was based on GIPRCNT using the following formula: […]
Score is 0 for GIPRCNT values of 100 or above, 50 for GIPRCNT values of 0, and 100 for GIPRCNT values of -100.

Row | Compound | growth
1 | C/C(=N\N=C(/C)c1cccc([N+](=O)[O-])c1)c1cccc([N+](=O)[O-])c1 | 86.8%
2 | CC(=O)NNC(=S)N/C=C/c1c(C)ccc([N+](=O)[O-])c1[N+](=O)[O-] | 96.2%
3 | CC(=O)/C(C)=N\OC(=O)Nc1ccccc1 | 93.5%
4 | COc1cc(CC#N)c([N+](=O)[O-])cc1OC | 102%
5 | COc1c(CNC(=O)CCl)cc2[nH]c(C)cc2c1CNC(=O)CCl | 36%
6 | COC1C(=O)CCC2(CO2)C1(O)C1(C)OC1CCC(C)C (stereo not given) | 69.1%
7 | CCCCCCCCNC(=O)C(C)C | 92%
8 | Clc1cccc(Cl)c1CSc1nc2ccccc2n2cccc12 | 17%
9 | O=C1C=C(c2ccccc2)C(O)(c2ccccc2)C1 (stereo not given) | 98.2%
10 | CN(C)c1ccc2nc3ccc(=[N+](C)C)cc-3oc2c1 | -30.4% (active)
11 | COC(=O)c1ccccc1C(=O)c1c(C)cc(C)cc1C | 102%
12 | CSCC[C@@H]1C(=O)N(C)[C@H](C(C)(C)C)N1C(=O)c1ccccc1 | 101%
13 | Cc1ccc(NC(=O)c2ccccc2Cl)cc1 | 99.4%
14 | Cn1/c(=N\N=C\c2ccccc2OCCO)sc2ccccc21 | 76.9%
15 | N#C/C(=C\c1ccc(C#N)cc1)C(=O)c1ccccc1 | 97.5%
16 | CCC(/C=C\C(C)=O)CC | 105%
17 | O=C(O)c1ccccc1Cc1ccc2c(c1)CCCC2 | 91.7%
18 | O=C(CCl)Oc1ccc([N+](=O)[O-])cc1 | 99.5%
19 | COC(=O)Cc1cc(COC(C)=O)ccc1C | 106%
20 | CCOC(=O)N[C@H]1CCc2cc(OC)c(OC)c(OC)c2-c2ccc(SC)c(=O)cc21 | 13.5%

Row | Compound | growth
21 | NC(=O)OCCO | 92.9%
22 | ClCc1cccc2c(CCl)cccc12 | 24.4%
23 | Cc1c(-c2ccc(C3CCCCC3)cc2)nc2ccc(F)cc2c1C(=O)O | 27%
24 | O=C(NCc1ccco1)Nc1cccc2c(NC(=O)NCc3ccco3)cccc12 | 60.1% [100 µM]
25 | O=C1C=Cc2ccccc2/C1=C/c1[nH]c(=O)[nH]c1O | 12.9%
26 | CC(=O)N(C)N=Nc1ccc(C)cc1 | 106%
27 | CCC(C)c1c(N)n(S(=O)(=O)c2ccc(C)cc2)oc1=O (stereo not given) | 108%
28 | O=Cc1ccc(Cl)c(Cl)c1 | 98.4%
29 | COc1cc(OC)c2cc(C(=O)c3ccc(C#N)cc3)c(=O)oc2c1 | 97.1%
30 | Nc1ccn(C2OC(CO)C(O)C2F)c(=O)n1 (stereo not given) | 46.7%
31 | CCOC(=N)CC(=O)Nc1cccc(C)c1Cl | 89.5%
32 | CC(CO)(CO)C(=O)O | 101%
33 | CC1(C)C2CCC1(C)C1(C2)OCCS1 (stereo not given) | 88.9%
34 | O=S(=O)(O)C(C(I)I)S(=O)(=O)O | 98.9%
35 | CC(=O)c1ccc(C)cc1 | 100%
36 | CC(=O)Nc1ccc(C(=O)c2ccc(S(=O)(=O)Nc3ccccc3)cc2)cc1 | 85.3%
37 | COc1nc(Nc2cccc(C(F)(F)F)c2)nc(OC)n1 | 97.9%
38 | O=c1nc(Nc2cccc(Cl)c2)oc2cc(Cl)oc(=O)c12 | 53.8%
39 | Nc1nnc2cc(F)ccc2n1 | 96.3%
40 | COc1cccc(N=CNc2cccc(OC)c2)c1 | 92.2%
